Assay results as given in the supplement of paper PMC3334620.
Over roughly 33,000 sequences, “E-score (-0.5 to 0.5)” has its median near -0.04; the highest 2% begin near 0.36. The list comes from a sample in which the highest values are over-represented; it also holds similar and randomly drawn sequences.

Each sequence was assayed against T1, Hmlalpha2 (UniProt P0CY09) (assay: PBM E-score (8-mer binding enrichment) (E-score (-0.5 to 0.5)); higher = stronger / more preferred TF binding). Details: protein concentration: 200 nM; construct: GST-full length.
T1 sequence: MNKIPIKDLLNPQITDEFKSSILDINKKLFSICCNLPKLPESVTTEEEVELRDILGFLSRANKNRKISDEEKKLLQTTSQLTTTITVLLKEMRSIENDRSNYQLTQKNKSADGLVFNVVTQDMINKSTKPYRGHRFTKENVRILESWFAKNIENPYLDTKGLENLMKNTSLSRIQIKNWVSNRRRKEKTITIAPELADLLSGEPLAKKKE
How it was run: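 Masliner-normalised scans of fluorescent anti-GST signal were the basis for scoring. That signal came from GST-tagged yeast transcription factors applied at about 100-200 nM to double-stranded universal all-10-mer Agilent arrays on fresh or once-stripped slides. Each ungapped eight-base word, pooled with its reverse complement, received an E-score from the Universal PBM Analysis Suite.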

Sequence | PBM E-score
GGAAGGTA | -0.132
CTGTTAAC | 0.304
ATTGAGAA | 0.142
CTACACAC | 0.391
GTTGTATA | 0.38
GTGTTAAA | 0.462
ACCATGCT | 0.0386
AACACGAC | 0.424
ACATGGTC | 0.308
ATTTAGCC | 0.0155
ATGTGTTG | 0.39
GGGATGTA | 0.328
CTGTGTAA | 0.483
ATGTATTG | 0.416
TATTTACA | 0.463
TGTAACAA | 0.384
AAACACGC | 0.426
CAACATGC | 0.398
TGTTATAA | 0.399
CTTACACA | 0.408
AGCGTAAA | 0.22
ATGTCAAA | 0.354
AGCAATCG | 0.108
CATACGCG | 0.177
CGCGTGTA | 0.458

Sequence | PBM E-score
AATGCTCG | 0.0169
AATATGTC | 0.167
GCCACGAC | -0.0179
AATACGCT | 0.234
GATTCAAC | 0.0589
GTTAAAAC | 0.343
GAAGCTAA | -0.0677
AAGTAGAG | 0.018
AATAACCT | 0.104
ACTCTACT | 0.0373
GATGAAGC | -0.157
CAGGAGCC | -0.225
AAATATTA | 0.317
CGAGTGGA | -0.137
CAATCGGC | -0.156
CACACGAA | 0.233
GTACACAC | 0.357
CGTGCCTC | -0.119
GTAATGTA | 0.413
CCTGTACG | 0.0613
AAGAGGCA | -0.184
AGGTGTTA | 0.256
TGGCGTAA | 0.108
AGTGTAGA | 0.171
ACACGGGG | 0.3

Sequence | PBM E-score
GGATGTAC | 0.225
GGTTGTAA | 0.342
ACACGCCG | 0.274
CTGTAAAC | 0.31
GGTTAAGA | 0.148
GACATGAA | 0.204
ATTAACAC | 0.455
AGCACGCA | 0.0284
AGATGTAG | 0.094
CAACACCA | 0.207
ACCTTACC | 0.0897
CGTAGCAG | -0.129
CATGTCAA | 0.44
CAACATGG | 0.403
AGCTCCCA | -0.128
ACGATGTG | 0.19
ACACAGCA | 0.358
ACGAGGAA | 0.0596
AAATCTTC | 0.0872
CATGTAAC | 0.456
GCTGAAGC | -0.14
GAATGGTA | 0.232
ATTTAACA | 0.429
CCCTTAAA | -0.0696
CCGGTTTA | 0.0123

Sequence | PBM E-score
ATGTAACA | 0.454
ACGCGATA | 0.324
GCAGTGTA | 0.292
GTGTAAAC | 0.474
CGCGCACA | 0.133
ATACAGAA | 0.199
TAGCAGCA | -0.0647
AGCATCCC | -0.348
CGGAGAAG | -0.358
GCCTATGA | -0.147
AAACACGA | 0.383
AAATAACA | 0.316
ATATGTTC | 0.198
GTTACAAA | 0.303
ATGGCAAA | -0.00556
CATCAAGC | -0.116
CGTCCATA | 0.0125
AACACGCT | 0.387
GGATTACC | -0.00329
GCCAGACA | -0.163
CATACCGG | -0.154
AGGAAACC | -0.0996
GGGGGGCA | -0.328
ATCATGCA | -0.0495
AGGGGCCG | -0.365

Sequence | PBM E-score
AATGGAGT | -0.0239
ATAACATG | 0.452
CCCAATGC | -0.198
AGACGATC | -0.29
CACATTAC | 0.375
ACGCAAAC | 0.125
ATCCTGCA | -0.0119
CAACTACA | 0.316
ATGTTATA | 0.418
GATGTTTA | 0.223
TACATAAA | 0.369
GAGTAGCA | -0.0964
AGCATGTC | 0.267
ACACATGA | 0.304
TCCAACAA | 0.264
CACACCGC | -0.0386
CGCGGCCC | -0.135
ATGAACAT | 0.323
CCATGATC | -0.128
CACATAGA | 0.0951
TCCAAGCA | -0.164
AGGAAAAA | 0.00347
CACATGGA | 0.197
CGTAAAAA | 0.345
ATGATGTA | 0.358

Sequence | PBM E-score
ATATGTGA | 0.234
TAACTACA | 0.378
GCATGTGA | 0.263
ACATGGAT | 0.388
CGGTCCCC | -0.347
ATTAGCGC | 0.0131
AGTAATCA | 0.199
ACCTGAGT | 0.0645
ATCACACG | 0.371
CGGTGGTA | -0.0335
AAGTGTAA | 0.156
ACATGACG | 0.379
TGCCACCA | -0.261
GGTCCCTA | -0.0695
CGTGGCTC | -0.209
AGCGCGCA | 0.0691
GTATGTAA | 0.477
CACACAAA | 0.126
GATTAACC | -0.108
AGCAGGCG | 0.046
AAGAGATG | -0.0147
AAACAACC | 0.168
ATGTGTAG | 0.349
CTATGTTC | 0.252
ATCAACCC | 0.144

Sequence | PBM E-score
CAGTGTAC | 0.154
ATTACGCA | 0.435
GATTTACA | 0.429
ATTGTTGG | 0.151
CTGCGAAA | 0.0491
ACTCTCCC | -0.283
AATAACTG | 0.0798
ATATAACC | -0.0903
ATCTGAGC | -0.0204
CTTCATTC | -0.149
GCTAAGGA | -0.195
ATTAACAG | 0.261
ATGTATAG | 0.362
GTTACACA | 0.435
GGTAAGAA | -0.0659
CTGATACC | -0.15
GATTTTGA | 0.12
GGGTAAAC | 0.0624
CATGTTGA | 0.477
AAGGGCTC | -0.21
CAGACACA | 0.035
AACATTTA | 0.242
